Assay results from PubChem BioAssay.
Calls of active or inactive are those of the source.

Experiment: yeast growth modulation, basal conditions, primary screen, YJM789 clinical isolate, OD600, 24 h (AID 1089);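 further: growth of clinical yeast isolate S. cerevisiae YJM 789 seeded 1000 cells per well; test concentration not given here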
Conditions: S. cerevisiae YJM789 growth, higher = more signal, called active from +8 up or from −8 down

z-score, inactive:
CC(C)=CCCC(C)=CCON=C1C[C@@H](O)[C@@H](O)[C@@H]2[C@@H]3C(=O)N(c4ccc(F)cc4F)C(=O)[C@@H]3CC[C@@H]12 0.918
CCc1cc2c(nc1CC)CCN(CCC(C)=NO[C@H](C)c1cn([C@H](CO)Cc3ccccc3)nn1)C2 -0.563
COC(=O)[C@H](C)NC(=O)CCC1CC(OC(=O)NCCc2ccc(F)cc2)CC2(CCCC(COC(=O)NCCC(C)C)O2)O1 (some centres undefined) -1.79
CCN1C(=O)[C@@H]2[C@H]3C(=CC[C@@H]2C1=O)C1(OCCCO1)[C@H]1O[C@H]1[C@H]3O 1.17
CCCNC(=O)OC[C@H]1O[C@H](CCON=C(C)CCN2CCc3nc(CC)c(CC)cc3C2)C=C[C@@H]1Oc1ccc(OC)cc1 -0.348
COc1cccc([C@H]2Oc3ccc(OC)cc3C(=NO[C@H](C)c3cn([C@H](CO)Cc4ccccc4)nn3)[C@@H]2O)c1 -1.77
Cc1ccc(S(=O)(=O)n2c3ccccc3c3nnc(C(=O)c4ccccc4)nc32)cc1 -0.232
CCOC(=O)[C@H](Cc1ccccc1)NC(=O)CCC1CC(OC(=O)NCc2ccc3c(c2)OCO3)CC2(CCCC(COC(=O)NCCc3ccccc3OC)O2)O1 (some centres undefined) 0.163
Cn1c(=O)n2n(c1=O)[C@H]1[C@H](O)[C@@H]3O[C@@H]3C(=O)[C@H]1CC2 0.954
C[C@@H]1CC[C@H]2C(=O)O[C@@H](Cc3ccccc3)CN2[C@H]1c1ccc(Br)cc1 0.004
CCOC(=O)[C@H](CC(C)C)NC(=O)CCC1CC(OC(=O)NCCc2ccc(F)cc2)CC2(CCCC(COC(=O)NCCc3ccc(Cl)cc3)O2)O1 (some centres undefined) -0.623
CO[C@H]1COC(=O)[C@H](C)NC(=O)CC=C[C@@H](C)[C@H](OC)COC(=O)[C@@H](OCc2ccccc2)C=C[C@@H]1C -0.365
C#CCCCON=C1C[C@@H](O)[C@@H](O)[C@@H]2[C@@H]3C(=O)N(c4ccc(F)cc4F)C(=O)[C@@H]3CC[C@H]12 -0.989
O=C1C[C@@H](O)[C@@H](O)[C@@H]2[C@@H]3C(=O)N(Cc4ccc5c(c4)OCO5)C(=O)[C@@H]3CC[C@H]12 0.264
